Several values for one entry are separate records, joined by “and”; a condition that tells them apart may be missing. Equal values may be shown once. Activity calls are given as the source filed them.
Also: test concentration not given here.

The nature of the first assay: resazurin metabolic signal in A549 cells – cell-based, resazurin fluorescence, 24 h, PK04 Diversity Set, profiling panel (AID 1171). Conditions: A549 viability, higher = more signal, called active from +8 up or from −8 down. On the technique in general: Resazurin is reduced to fluorescent resorufin, in cell work by metabolically active cells.
For `CC(C)OC(=O)C=C1C[C@@H](c2ccccc2)O[C@@H](c2ccccc2)O1`, the z-score is 1.28 (inactive) and 0.255 (inactive).
Still for that read-out and setting: for `COC(=O)C1=C(C)N(Cc2ccccc2)C2=C(C(=O)c3ccccc3)[C@H](c3ccccc3)[C@@](O)(C(=O)OC)C(=O)N2[C@@H]1c1ccccc1` the value was 1.39 (inactive) and -0.344 (inactive); for `COC(=O)[C@@]1(Cc2ccc(F)cc2)[C@H]2c3cc(C(=O)N4CCCC4)n(Cc4c(CO)[nH]cc(C)c4=O)c3C[C@H]2CN1C(=O)c1ccccc1`, -0.133 (inactive) and 2.11 (inactive).
Same read-out and setting: under `C[N+](C)(C)CCCCCCNC(=O)[C@H]1C[C@H]2C(=O)N[C@@H](CCCC[N+](C)(C)C)C(=O)N2[C@H]1c1ccc(O)cc1` stands -0.673 (inactive) and -0.0771 (inactive); under `CC(CO)N1C(=O)[C@@H]2C3C(=O)OCCC=C[C@H]3OC23C=CCN(CCN2CCOCC2)C(=O)[C@@H]13` (stereo partly specified), -0.298 (inactive) and 0.141 (inactive); under `CCCC[C@@H]1CN2[C@H](c3ccc(Br)cc3)[C@@H](C)CC[C@H]2C(=O)O1`, 0.301 (inactive) and 1.49 (inactive).
The same measure, in the same setting: under `CO[C@H]1COC(=O)CC=C[C@H](C)[C@H](OC)COC(=O)[C@@H](C)COC(=O)CC=C[C@@H]1C` stands 0.211 (inactive) and -0.379 (inactive).

The next assay is described as follows: resazurin metabolic signal in HepG2 cells – cell-based, resazurin fluorescence, 24 h, PK04 Diversity Set, profiling panel (AID 1172). Conditions: HepG2 viability, higher = more signal.
As for `CO[C@H]1COC(=O)CC=C[C@@H](C)COC(=O)[C@H](CCSC)NC(=O)CC=C[C@@H]1C`, the z-score was -0.591 and 0.597.
Still for that read-out and setting: under `C=CCN(CCCCC)C(=O)C1N(C(C)(C)CO)C(=O)C2C(C(=O)O)C3C=CC21O3` (stereo unspecified) stands -0.839 and -0.382.
Still for that read-out and setting: for `C=CCN1C(=O)[C@]2(O[C@H](CCn3cc(CCO)nn3)[C@@H]([Si](C)(C)c3ccc(OC)cc3)[C@@H]2C)c2cc(N3C(=O)c4cccc5cccc3c45)ccc21` the value was -6.38 and -6.41; for `CCC[C@@H]1C[C@@]1(CCC)[C@@H](NC(=O)c1ccc(-c2ccccc2)cc1)c1cccc(Cl)c1`, 0.791 and 0.395; for `C[C@@H]1CC[C@H]2C(=O)O[C@H](CN=[N+]=[N-])CN2[C@H]1c1ccc(Br)cc1`, -0.528 and 0.231.
The same measure, in the same setting: for `C[C@@H]1CN2[C@@H](CC[C@@H](C)[C@@H]2c2ccc(Br)cc2)C(=O)O1` the value was 0.0519 and -0.598.
With `COc1ccc(O[C@H]2C=C[C@@H](c3ccccc3)O[C@@H]2COC(=O)CCC(C)=NO[C@H](C)c2cn([C@H](CO)Cc3ccccc3)nn2)cc1`, the z-score was 0.327 and 0.346.
In the case of `CON(C)C(=O)c1nnc2c3ccccc3n(S(=O)(=O)c3ccc(C)cc3)c2n1`, the z-score was -0.311 and -0.466.
On the same count and under the same terms, for `COc1ccc(COC(=O)NN=C2C[C@@H](O)[C@@H](O)[C@@H]3[C@@H]4C(=O)N(C(C)(C)C)C(=O)[C@@H]4CC[C@H]23)cc1` the value was -0.947; for `COC(=O)C1=C(C)N(Cc2ccccc2)[C@]23O[C@](C(=O)OC)(C(=O)N2[C@@H]1c1ccccc1)[C@@H](C(=O)OC)[C@H]3C(=O)OC`, 0.348 and -0.761; for `C[C@@H]1CC[C@H]2C(=O)NC[C@@H](O)CN2[C@H]1c1ccc(Br)cc1`, -0.278 and -0.27.
Still for that read-out and setting: for `C#CCCCON=C1C[C@@H](O)[C@@H](O)[C@@H]2[C@@H]3C(=O)N(C4CCCCC4)C(=O)[C@@H]3CC[C@H]12` the value was -0.477.
On to `C[C@@H]1CC[C@@H](C(=O)O)N[C@H]1c1ccc(-c2ccco2)cc1`, for which the z-score is 0.443.
In the case of `C=CCN(C(=O)C1N(C(C)(C)CO)C(=O)C2C(C(=O)O)C3C=CC21O3)C(C)(C)C` (stereo unspecified), the z-score is -0.724 and -0.381.
Same read-out and setting: under `C=CCN(C(=O)C(c1cccs1)N(C(=O)/C=C\C(=O)O)c1ccc(CCO)cc1)C(C)(C)C` (stereo unspecified) stands -0.388 and -0.35.
Turning to `Cc1ccc(S(=O)(=O)N[C@H]2COC(=O)[C@@H](Cc3ccccc3)NC(=O)[C@@H](C)COC(=O)CC=C[C@@H]2C)cc1`, the z-score was 0.328 and 0.224.
The same measure, in the same setting: for `CC(C)[Si]1(C(C)C)OCc2cc(CCCc3cc4c(c(CCc5ccccc5)n3)[Si](C(C)C)(C(C)C)OC4)nc(CCc3ccccc3)c21` the value was 0.926 and -0.531.
The same measure, in the same setting: under `O=c1n(-c2ccccc2)c(=O)n2n1CC[C@@H]1C(=NOC[C@@H](O)COCc3ccco3)[C@H]3O[C@H]3[C@@H](O)[C@@H]12` stands -0.618 and -0.581.
As to `O=C1C[C@]2(c3ccc([N+](=O)[O-])cc3)C(=O)N(Cc3ccccc3)c3cc(CO)ccc3[C@H]2N1C1CCCCC1`, the z-score was 0.981 and -0.766.
Same read-out and setting: under `CCOC(=O)[C@H](CC(C)C)NC(=O)CCC1CC(OC(=O)NCc2cccc3ccccc23)CC2(CCCC(COC(=O)NCc3ccccc3)O2)O1` (stereo partly specified) stands 0.928; under `CCOC(=O)c1ccc(NC(=O)O[C@H]2[C@H](OC(=O)Nc3ccccc3)[C@H](OC(=O)Nc3ccccc3)[C@@H](OC)O[C@@H]2CO)cc1`, -1.03 and -1.82.
The same measure, in the same setting: under `CC[C@@H]1C(Sc2ccccc2)C(C(=O)O)[C@H](c2ccc(C)cc2)N1S(=O)(=O)c1ccc(C)cc1` (stereo partly specified) stands -0.706 and -0.917.
With `CCCC[C@@H]1CN2[C@@H](CC[C@@H](C)[C@@H]2c2ccc(Br)cc2)C(=O)O1`, the z-score was -0.175 and 0.523.
The same measure, in the same setting: under `C=CCN(CCCCC)C(=O)C(c1cccs1)N(C(=O)/C=C\C(=O)O)c1ccc(CCO)cc1` (stereo unspecified) stands -0.524 and -0.698.
Still for that read-out and setting: for `C=C(C)C(=O)OC[C@@H]1CN2[C@@H](CC[C@@H](C)[C@@H]2c2ccc(Br)cc2)C(=O)O1` the value was 0.726.
As to `COC(=O)C1=C2N(Cc3ccccc3)C(C)=C(C(=O)OC)[C@@H](c3ccccc3)N2C(=O)[C@](O)(C(=O)OC)C1`, the z-score was 1.08 and -0.565.
In the case of `C=C[C@@H](C)[C@@H](O)c1ccc(OCCO)cc1`, the z-score is 0.162 and 0.223.
Still for that read-out and setting: under `C=CCN(Cc1ccccc1)C(=O)C1N(C(C)(C)CO)C(=O)C2C(C(=O)O)C3C=CC21O3` (stereo unspecified) stands -0.767 and 0.937; under `C=CCN(C(=O)C1N(C(C)(C)CO)C(=O)C2C(C(=O)O)C3C=CC21O3)c1ccc(OC)cc1` (stereo unspecified), 0.489 and -0.143; under `COC(=O)c1c2oc(c1C(=O)OC)C(=O)N[C@@H](Cc1ccccc1)Cn1cc(nn1)C1(CCCCC1)NC(=O)N[C@H](CO)CC2`, 1.61 and 1.46.
Still for that read-out and setting: under `C=C[C@H](C)[C@H](O)c1ccc(O)c2ccccc12` stands 0.26 and 0.0956; under `CCOC(=O)C[C@H]1[C@H](OC(=O)c2ccccc2-c2ccccc2)[C@@H](NC(=O)Cc2ccc(OC)cc2)c2cc(OCCCO)ccc2N1C(=O)c1ccc2ccccc2n1`, 0.528 and 0.85.
Same read-out and setting: under `CC(C)OC(=O)C=C1C[C@@H](c2ccccc2)O[C@@H](c2ccccc2)O1` stands 0.0904 and -0.562; under `COC(=O)C1=C(C)N(Cc2ccccc2)C2=C(C(=O)c3ccccc3)[C@H](c3ccccc3)[C@@](O)(C(=O)OC)C(=O)N2[C@@H]1c1ccccc1`, 0.291 and 0.302.
Regarding `COC(=O)[C@@]1(Cc2ccc(F)cc2)[C@H]2c3cc(C(=O)N4CCCC4)n(Cc4c(CO)[nH]cc(C)c4=O)c3C[C@H]2CN1C(=O)c1ccccc1`, the z-score is -0.605 and 1.06.
Same read-out and setting: under `C[N+](C)(C)CCCCCCNC(=O)[C@H]1C[C@H]2C(=O)N[C@@H](CCCC[N+](C)(C)C)C(=O)N2[C@H]1c1ccc(O)cc1` stands -0.0179 and -0.609; under `CC(CO)N1C(=O)[C@@H]2C3C(=O)OCCC=C[C@H]3OC23C=CCN(CCN2CCOCC2)C(=O)[C@@H]13` (stereo partly specified), -0.437 and 0.303.
Same read-out and setting: under `CCCC[C@@H]1CN2[C@H](c3ccc(Br)cc3)[C@@H](C)CC[C@H]2C(=O)O1` stands 0.0187 and 0.563; under `CO[C@H]1COC(=O)CC=C[C@H](C)[C@H](OC)COC(=O)[C@@H](C)COC(=O)CC=C[C@@H]1C`, 0.492 and 0.464.
